# Assay outcomes deposited in PubChem BioAssay by National Center for Advancing Translational Sciences (NCATS).
# Rows were chosen to be rich in hits. Some 7.8% of all compounds tested hit in one or more screens of this group.
# VACV Venus inh = qHTS for Stage-Specific Inhibitors of Vaccinia Orthopoxvirus: Venus Reporter Primary qHTS | AID 720580, 2013 | Vaccinia virus Venus reporter expression, fluorescence | Potency, µM (top dose mostly 36.5 µM), most hits filed as inhibitors | 330,000 tested, 0.46% active; calls by dose curve; tested in A549 cells; also: nearly all actives have a fitted effect of over 30% in size
# HCMV inh = qHTS Assay for inhibitors of the human cytomegalovirus (HCMV); HFF cells, HCMV-luciferase reporter, 72 h; hits give low values; activity change, negative = inhibition, % at 57.5 µM; 410,000 tested, 4.5% active; AID 1259415, 2018; in the data active = activity change below about -60%; inconclusive = no clear call, values can overlap the other calls; inactive = above about -39%
#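 Luciferase read-out from HCMV-luciferase-infected HFFs (MOI 1 PFU/cell) 72 h post infection at 37C; compounds added after 16 h cell attachment; activity normalized between buffer-only basal and Salinomycin (10uM) inhibitor controls.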
# MARV entry inh = qHTS for inhibitors of binding or entry into cells for Marburg Virus | Marburg virus pseudotyped entry inhibition, cell reporter | Potency, µM (titrated, usually from 37.8 µM), usual class: inhibitors | 300,000 tested, 1.8% active; calls by dose curve; tested in HEK293 cells
# Vaccinia mCherry = qHTS for Stage-Specific Inhibitors of Vaccinia Orthopoxvirus: mCherry Reporter Primary qHTS; Potency, µM (top dose mostly 36.5 µM), actives largely listed as inhibitors; AID 720579, 2013; 310,000 tested, 0.63% active; Vaccinia virus mCherry reporter infection, fluorescence; calls by dose curve; tested in A549 cells; also: nearly all actives have a fitted effect of over 35% in size
# HCV inh = qHTS Assay for Inhibitors of Hepatitis C Virus (HCV); Huh7.5.1 HCVcc-Cre infection, luciferase reporter, 44 h; Potency, µM (doses to about 41.8 µM), most hits filed as inhibitors; 340,000 tested, 3.4% active; AID 651820, 2012; active = well fitted inhibition curve with a large enough effect; inconclusive = small, poorly fitted or top-dose-only effect, or another doubt; inactive = no such curve, though single readings can be large or run the other way
#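 A cell-based infection assay in which seeded cells (1,000 per well) receive test compound after 4 h, are inoculated with HCVcc-Cre at approximately 0.5 moi, and are incubated 44 h before luminescence detection.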
# Lassa entry inh = qHTS for Inhibitors of binding or entry into cells for Lassa Virus; 300,000 tested, 1.2% active; Potency, µM (series often up to 37.9 µM), hits mostly inhibitors; Lassa virus pseudotype entry inhibition, cell reporter; calls by dose curve; tested in HEK293 cells; also: nearly all actives have a fitted effect of over 50% in size
# Hits are given with their value; . = inactive; ? = inconclusive; / = not tested or not shown.
SMILES,VACV Venus inh,HCMV inh,MARV entry inh,Vaccinia mCherry,HCV inh,Lassa entry inh
Cc1cccc(-n2ncc3c2CCCC3NC(=O)c2cccs2)c1C (configuration not stated),.,-75,/,?,/,/
Cc1cccc(C(=O)Nc2cccc3c2CCCC3)c1,.,-101.5,.,.,.,.
C=CCOC(=O)/C(=C/c1cccnc1)NC(=O)c1ccccc1,/,.,/,/,.,/
COc1ccccc1C(C)NCC(=O)c1c(C)[nH]c2ccccc12 (configuration not stated),.,/,/,.,/,/
COC(=O)C1CCCCN1Cc1nc(N(C)C)c2ccccc2n1 (configuration not stated),.,/,/,.,/,/
COc1ccc(NC(=O)C2CCCN(c3c4c(nc5ncnn35)CCC4)C2)cc1OC (configuration not stated),/,.,.,/,.,.
COc1ccc(-n2nnnc2-c2ccccc2)cc1,.,-60,.,?,.,.
COc1ccc(N2CCN(CCCn3c(=S)[nH]c4ncccc4c3=O)CC2)cc1,/,?,4.1µM,/,.,?
Cn1ncc2c(N3CCN(c4ccc(F)cc4)CC3)ncnc21,.,?,/,.,/,.
COc1ccc(Nc2c3c(nc4ccc(C)cc24)CCC3)cc1,/,-81,/,/,?,/
CC1(C)C2CCC(C2)C1C/C=N/NC(N)=S (configuration not stated),.,-73,?,?,.,.
CCOC(=O)c1ccc(NC(=O)Nc2ccc(Cl)cn2)cc1,.,.,.,.,.,.
Cc1ccc2c(c1)CC1(CN2C)C(=O)OC2(CCCCC2)OC1=O,?,.,.,.,.,.
COCCCNC(=S)Nc1cc2oc3ccccc3c2cc1OC,?,.,?,?,8.91µM,.
CC1(C)C(=O)Nc2ccccc2N1C(=O)Cn1ncc(Cl)c(Cl)c1=O,/,.,/,/,?,/
CCN1CCN(Cc2ccc(NC(=O)c3cc(NC(=O)c4ccno4)cc(OC)c3)cc2C(F)(F)F)CC1,?,.,/,.,?,/
Nc1nc(SCc2ccccc2[N+](=O)[O-])c2ncn(Cc3ccccc3)c2n1,.,.,?,?,11µM,.
CCCn1nc(NC(=O)c2ccco2)c2cc3ccccc3nc21,/,.,?,/,35µM,?
Cc1cccc(-n2ncc3c2CCCC3NC(=O)CCc2cccnc2)c1C (configuration not stated),/,-63,/,/,?,/
CN1CCN(C2=C(Cl)C(=O)c3ccccc3C2=O)CC1,10µM,.,?,?,7.08µM,?
COc1cc(/C=C(/C#N)c2ccc(C)cc2)ccc1Oc1ccc([N+](=O)[O-])cn1,.,.,.,.,10µM,.
CCC(=O)NC(c1ccccc1OC)c1ccc2cccnc2c1O (configuration not stated),?,/,4.6µM,?,2.5µM,?
COc1cc(C(=O)N/N=C/c2cccc(Oc3ccccc3)c2)ccc1O,.,-78,.,.,.,.
O=C(CN1C2=NCCCN2c2ccccc21)c1ccc([N+](=O)[O-])cc1,/,-66,?,/,11µM,.
CCOc1ccc(-c2cc(C(=O)NCCc3ccc(C)cc3)c3ccccc3n2)cc1,.,.,/,.,/,.
SMILES,VACV Venus inh,HCMV inh,MARV entry inh,Vaccinia mCherry,HCV inh,Lassa entry inh
CCOC(=O)C1CCCN(c2nc3c(S(=O)(=O)c4ccc(Br)cc4)nnn3c3ccsc23)C1 (configuration not stated),.,.,/,.,/,?
Cc1ccc2nc(N3CCN(S(=O)(=O)c4ccc5c(c4)OCCO5)CC3)c(C#N)cc2c1,/,.,?,/,14µM,?
O=C(COc1ccccc1Cl)Nc1ccc(N2CCN(C(=O)c3ccccc3)CC2)cc1,/,.,/,/,5µM,/
Fc1ccc(-c2nc(Nc3ccc(F)c(Cl)c3)nc3c2COc2ccccc2-3)cc1,.,.,?,.,/,?
Cc1cccn2c(=O)cc(COc3cccc(NC(=O)c4cccc(Cl)c4)c3)nc12,.,.,/,?,/,.
CCOC(=O)c1[nH]c(C)c(C(=O)OCc2ccccc2F)c1C,?,.,?,?,3.2µM,5.6µM
C=CCSc1nc2ccccc2n1C(=O)/C=C/c1ccc(OC)c(OC)c1,/,-103,?,/,?,8.2µM
O=[N+]([O-])c1ccc(/C=N/Nc2cc(Cl)nc(-c3ccccc3)n2)cc1,.,.,.,.,?,.
Cc1cccc(NC(=O)c2oc3ccc(S(=O)(=O)N4CCOCC4)cc3c2C)c1C,/,.,?,/,10µM,?
COc1ccc(/C=N/NC(=O)c2ccccc2O)cc1Cn1cc([N+](=O)[O-])cn1,.,.,/,.,.,/
COCCn1c(C)cc(C(=O)COC(=O)c2cccnc2SC)c1C,.,.,?,.,.,?
CC1(C)Cc2c(c(N3CCOCC3)nc3sc4c(NCCN5CCOCC5)nnnc4c23)CS1,/,.,/,/,11µM,/
C=C1CC[C@@]2(O)[C@H]3Cc4ccc(O)c5c4[C@@]2(CCN3CC2CC2)[C@H]1O5,.,/,.,.,?,.
Cc1ccc2nc3c(c(Nc4ccc5c(c4)OCCO5)c2c1)CCC3,?,-66,?,?,?,14µM
Cc1ccc(NC(=O)c2oc3ccc(S(=O)(=O)N4CCOCC4)cc3c2C)c(C)c1,.,.,.,.,.,?
O=C(COc1ccccc1Cl)Nc1cc(NC(=O)COc2ccccc2Cl)cc(C(=O)O)c1,.,.,?,.,.,8.9µM
CCc1ccccc1N1C(=O)N(Cc2cc(=O)n3ccccc3n2)c2ccccc2S1(=O)=O,.,.,/,.,/,?
COc1ccc(-c2cn3c(n2)sc2cc(C(=O)NCc4cccs4)ccc23)cc1,.,/,/,.,/,.
CC(CCC(=O)OC[C@H]1O[C@H](C#Cc2ccccc2)C=C[C@H]1Oc1ccc(C)cc1)=NOC[C@@H](O)COCc1ccco1,/,/,.,/,/,/
COc1ccc(-c2cc(C(F)(F)F)nc(NCc3ccc(Cl)cc3)n2)cc1,.,.,.,.,/,.
Cc1ccc(CN2CC(C(=O)N3CCN(c4ccccc4O)CC3)CC2=O)cc1 (configuration not stated),.,.,.,.,?,11.2µM
CCc1ccccc1N1CC(c2nc3ccccc3n2CC(C)C)CC1=O (configuration not stated),.,.,.,.,/,?
Cn1c(=O)[nH]c(=O)c2c1nc1n2CCN1c1ccccc1,.,.,.,.,/,.
O=c1[nH]c(CN2CCN(S(=O)(=O)/C=C/c3ccccc3)CC2)nc2cc(Cl)ccc12,11.2µM,.,?,?,.,?
O=C(Nc1ccc(Cl)c(Cl)c1)Nc1ccc(Br)cc1F,?,-99,?,?,?,?
CCOc1ccc(NC(=O)Cn2cc(C(=O)c3ccco3)c3ccccc32)cc1,.,.,.,.,.,.
O=C(CN1C2=NCCCN2c2ccccc21)c1cccc(Br)c1,.,.,?,?,?,?
CCc1ccc2oc(-c3cc(N=Cc4cccc(OC)c4O)ccc3O)nc2c1,.,/,?,.,.,6.5µM
